# According to article PMC4336329 (PLoS ONE, 2015):
# About 2,200 (0.71%) of roughly 310,000 compounds showed an effect of 50% or more. Effects have a minus sign here. The sample holds strong results, similar compounds and a random draw of the others, so the mix is not that of the screen.
# Target: human ether-à-go-go-related gene (hERG) potassium channel (human, UniProt Q12809)
# Assay: primary screen, population patch clamp on CHO cells stably expressing hERG; higher = less effect of the substance
# Description: Briefly, Chinese hamster ovary (CHO) cells stably expressing the hERG channel were dislodged from tissue culture flasks and dispensed into PPC plates. […] During the recording, background leak currents were estimated by a 100 ms step to -80 mV from an initial holding potential of -70 mV and subtracted from the subsequent current measurement. The campaign was conducted in two phases using slight differences in recording protocol. In the first phase, the initial voltage pulse used a 100 ms step to -30 mV from a holding potential of -70 mV, a 2 s conditioning step to +25 mV, and a 2 s test step to -30 mV. During the second phase of the screen, the potential during the conditioning step was raised to +45 mV. In both phases of the campaign, a secondary voltage pulse was applied using the same parameters as the second phase initial pulse. The initial and secondary pulses were applied in the absence of compound, and upon application of 1 μM and 10 μM test concentrations. Small molecule effects on hERG current density were quantified by […].
# Chain of human ether-à-go-go-related gene (hERG) potassium channel (Q12809 whole entry, looked up): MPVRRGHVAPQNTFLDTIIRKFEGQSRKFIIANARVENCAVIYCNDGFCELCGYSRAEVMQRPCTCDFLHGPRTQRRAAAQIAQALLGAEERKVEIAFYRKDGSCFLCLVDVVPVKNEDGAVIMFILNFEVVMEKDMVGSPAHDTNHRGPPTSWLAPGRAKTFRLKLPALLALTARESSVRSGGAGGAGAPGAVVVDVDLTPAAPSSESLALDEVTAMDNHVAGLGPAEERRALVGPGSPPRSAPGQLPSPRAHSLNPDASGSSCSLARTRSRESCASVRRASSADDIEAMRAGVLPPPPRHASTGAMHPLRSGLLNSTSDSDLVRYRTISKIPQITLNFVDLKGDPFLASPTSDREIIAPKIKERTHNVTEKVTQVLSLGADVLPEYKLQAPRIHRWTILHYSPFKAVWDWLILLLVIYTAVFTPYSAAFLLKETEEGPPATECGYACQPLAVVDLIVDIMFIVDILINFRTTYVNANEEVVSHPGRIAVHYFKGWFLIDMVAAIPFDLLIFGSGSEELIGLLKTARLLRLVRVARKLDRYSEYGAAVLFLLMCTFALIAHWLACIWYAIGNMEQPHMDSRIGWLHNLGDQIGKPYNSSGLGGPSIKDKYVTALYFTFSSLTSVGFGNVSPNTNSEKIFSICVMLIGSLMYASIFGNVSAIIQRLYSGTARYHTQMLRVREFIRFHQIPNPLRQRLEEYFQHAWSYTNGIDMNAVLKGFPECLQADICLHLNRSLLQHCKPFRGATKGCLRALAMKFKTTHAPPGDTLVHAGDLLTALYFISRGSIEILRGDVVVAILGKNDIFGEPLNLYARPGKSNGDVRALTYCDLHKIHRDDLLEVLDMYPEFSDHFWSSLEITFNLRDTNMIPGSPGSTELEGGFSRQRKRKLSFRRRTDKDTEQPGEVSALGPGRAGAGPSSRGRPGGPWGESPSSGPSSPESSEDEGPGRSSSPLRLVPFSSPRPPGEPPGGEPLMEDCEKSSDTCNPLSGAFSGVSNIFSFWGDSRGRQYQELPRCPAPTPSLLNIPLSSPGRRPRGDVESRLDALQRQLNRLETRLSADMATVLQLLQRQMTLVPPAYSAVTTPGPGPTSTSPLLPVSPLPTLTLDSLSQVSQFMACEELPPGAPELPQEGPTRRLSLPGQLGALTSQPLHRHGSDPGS
row,SMILES,"hERG current change (%, negative = inhibition) at 1uM [%]"
1,CCCOc1cccc(C(=O)NCCNC(=O)c2ccco2)c1,18.6
2,CCn1c(N)[n+](CC(=O)Nc2ccc(SC(F)F)cc2)c2ccccc21.[Cl-],-63.1
3,Brc1cc2c(cc1Br)OCCOCCOCCOCCO2,-38.2
4,C[C@]1(C(=O)NCCc2c[nH]c3ccccc23)C=C[C@@H](Cc2ccccc2)N1C(=O)c1ccccc1,7.98
5,Cc1ccc(S(=O)(=O)N2CCN(C(=O)CSc3ncc(C(F)(F)F)cc3Cl)CC2)cc1,11.1
6,O=[N+]([O-])c1ccc(OCCCCN2CCCCC2)cc1,-59.4
7,Cc1ccc(CN2CCN(Cc3ccncc3)CC2CCO)o1 (stereo not shown),-1.98
8,CCOC(=O)c1c(N2CCN(c3ccccc3)CC2)cc(C)nc1C.O=C([O-])C(=O)[O-],-69
9,CC1CN(C)C(C)C/C1=N/Oc1ccccc1[N+](=O)[O-].Cl (stereo not shown),2.66
10,CN(C)S(=O)(=O)N1CCC(CO)(CCc2ccccc2)CC1,12
11,O=C(CCC1CCN(C(=O)c2ccccc2Cl)CC1)NCc1ccc(F)cc1,4.08
12,CCSCc1nnc(SCC(=O)c2ccc(OC)cc2)n1C,2.03
13,c1ccc(CSc2nncn2-c2ccccn2)cc1,7.05
14,CCC(=O)c1ccc(OCC(O)CNCCc2ccc(Cl)cc2)cc1 (stereo not shown),-69.9
15,CCOC(=O)c1cccc(NC(=O)CCNS(=O)(=O)c2cc(Br)cnc2N)c1,14.4
16,CC(NC(=O)C(=O)NCCN1CCN(C(=O)c2ccccc2Br)CC1)c1ccccc1 (stereo not shown),9.08
17,COc1ccc(C2CC(c3ccccc3)=NN2C(=O)c2ccc(Cl)c([N+](=O)[O-])c2)cc1 (stereo not shown),9.38
18,COc1ccc(Cc2nc3c4c(ncn3n2)Oc2ccc3ccccc3c2C4c2ccc(OC)c(OC)c2)cc1 (stereo not shown),5.71
19,CN(c1ccc(C(=O)NCCSCc2ccc(Cl)cc2)cc1)S(=O)(=O)c1ccccc1,14.1
20,Cc1nc2ccccn2c1C(=O)N=Nc1c(O)[nH]c2ccccc12,13.2
21,O=C1CC2(CCN(C(=O)C3CC(=O)N(c4ccc(F)cc4)C3)CC2)Oc2ccccc21 (stereo not shown),-73.6
22,CCOC(=O)CCNC(=O)N1CCCC(CNS(=O)(=O)Cc2ccccc2)C1 (stereo not shown),8.76
23,O=C(CSc1nc2c(sc3ccccc32)c(=O)n1CCO)NCc1ccco1,-1
24,CCCCCn1c(N2CCC(Cc3ccccc3)CC2)nc2c1c(=O)[nH]c(=O)n2C,11.2
25,CCOC(=O)c1oc2ccccc2c1CN1CCN(C)CC1.Cl,-50.2
26,Cc1cc(OC(C)C(=O)NCc2cccnc2)c2c(C)cc(=O)oc2c1 (stereo not shown),9.3
27,OC(COc1ccccc1)CN1CCN(C(c2ccccc2)c2ccccc2)CC1 (stereo not shown),-24.1
28,Cc1c(C(=O)N2CCN(c3ncccn3)CC2)oc2ccc(Cl)cc12,2.57

row,SMILES,"hERG current change (%, negative = inhibition) at 1uM [%]"
1,Nc1nc(CN2CCc3ccccc3C2)nc(Nc2ccccc2)n1,-10.8
2,Cc1cccn2c(=O)c3cc(C(=O)NC4CCCC4)c(=N)n(Cc4ccc(F)cc4)c3nc12,-19.4
3,CC(=O)N1CCN(C(=O)COc2ccc(Br)cc2)CC1,3.21
4,COc1ccccc1C(=O)Nc1ccnn1C1CCN(C/C=C/c2ccc(F)cc2)CC1,-86.9
5,CCCCCc1nc2c(c3c1CCCC3)CCCC2,-51.7
6,COc1ccc(N2CCN(CC(O)COc3ccc(C)cc3C)CC2)cc1.Cl (stereo not shown),-54.6
7,Cc1cccn2c(=O)c3cc(S(=O)(=O)c4ccc(Br)cc4)c(=N)n(C4CCCC4)c3nc12,14.5
8,COc1ccc(CN2CCNC(=O)C2CC(=O)N(C)CCC2CCOCC2)cc1OC (stereo not shown),13.7
9,CCN(CC(=O)NCc1ccc(F)cc1)C(=O)Cc1ccc(OC)cc1,-37.8
10,Cc1cccc(C)c1NC(=O)CNC(=O)c1ccc(N2CCCC2)c([N+](=O)[O-])c1,-2.53
11,Cc1ccc(S(=O)(=O)c2cc3c(=O)n4ccccc4nc3n(CC3CCCO3)c2=N)cc1C (stereo not shown),9.33
12,COCCCNC(=O)c1cc2c(=O)n3cc(C)ccc3nc2nc1NCC1CCCO1 (stereo not shown),-26.6
13,COc1ccc(OCc2cc(C(=O)NCC(C)(C)N3CCOCC3)no2)c(Cl)c1,0.582
14,c1cncc(-c2nc3ccccn3c2Nc2ccc3c(c2)OCCO3)c1,4.02
15,O=C(NCCc1ccccn1)C1CC(=O)N(Cc2ccccc2Cl)C1 (stereo not shown),4.09
16,COc1ccc([N+](=O)[O-])cc1N(CC(=O)N1CCCC1)S(C)(=O)=O,10.2
17,CCN(CC)CCN(Cc1cc2cc(C)ccc2[nH]c1=O)C(=O)Nc1ccccc1OC,-22.2
18,Cc1ccccc1-n1cc(-c2ccc(Br)cc2)nc1SCC(N)=O,10.3
19,Cc1ccccc1Nc1nc(-c2sc(NC(=O)c3ccccc3)nc2C)cs1,7.9
20,CN(C(=O)c1cccs1)c1ccc(OCC(=O)N2CCC(C(N)=O)CC2)cc1,25.6
21,CCN(CC)CCn1c(NS(=O)(=O)c2ccc(C)cc2)nc2ccccc21,-17.8
22,O=C(NCCCn1ccnc1)C(=O)c1c[nH]c2ccccc12,3.2
23,Cc1nn(CC(=O)N2CCOCC2)c(=O)c2nn(-c3ccccc3)c(C)c12,16.5
24,O=c1[nH]c(CN2CCOCC2)nc2cc(Cl)ccc12,4.78
25,COc1ccc(C(CCNCc2ccccc2)c2ccc(F)cc2)cc1 (stereo not shown),-17.7
26,CCCc1cc(=O)oc2c(C)c(OCC(=O)NCCN3CCOCC3)ccc12,-6.02
27,c1cncc(COC2CCCN(Cc3nc(-c4cccs4)no3)C2)c1 (stereo not shown),15.7
